In the library only some 6.8% were active in any assay of this set; here they are far more common.
SW480 rerep: induces DNA re-replication in SW480 colon adenocarcinoma cells; AID 624297; 1.8% of 340,000 active; SW480 DNA re-replication, Hoechst DNA content imaging, 48 h; Potency, µM (doses to about 46.1 µM), without a hit: at the highest dose re-replication activation, hits mostly activators; further: % of control where 0% means no effect; nearly all actives have a fitted effect of over 55% in size
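Readout is total intensity of Hoechst-stained nuclei, excited at 405 nm and collected at 500-530 nm. Compound treatment lasted 48 hr at 37 C in 5% CO2 before staining.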
KB-V1 MDR tox: KB-V1 MDR subline cytotoxicity; 3.4% of 400,000 active; Potency, µM (top dose mostly 46.1 µM), most hits filed as cytotoxic; KB-V1 MDR cells viability, CellTiter-Glo, 72 h; further: on the % scale 0 is the no-effect control and ±100 the full control effect; nearly all actives have a fitted effect of over 60% in size
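qHTS viability screen in drug-selected KB-V1 MDR cells: 72 h compound treatment at 37 degrees C, ATP luminescence end point.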
PTAP TSG101 blk: blocks PTAP/TSG101 interaction to inhibit HIV-1 budding; 340,000 tested, under 10 active; Potency, µM (series often up to 115 µM), without a hit: at the top dose activity change, negative = inhibition, most hits filed as inhibitors; Fluorescence polarization, FITC-PTAP peptide / Tsg101 binding; Q99816; active means well fitted inhibition curve with a large enough effect in the main read-out, with a control signal flat, not every such curve was filed as active; inconclusive means small, poorly fitted or top-dose-only effect, or effect the other way, or a change in a side signal; inactive means no such curve, though single readings can be large or run the other way; further: % of control where 0% means no effect
Target sequence (Q99816 whole entry, looked up): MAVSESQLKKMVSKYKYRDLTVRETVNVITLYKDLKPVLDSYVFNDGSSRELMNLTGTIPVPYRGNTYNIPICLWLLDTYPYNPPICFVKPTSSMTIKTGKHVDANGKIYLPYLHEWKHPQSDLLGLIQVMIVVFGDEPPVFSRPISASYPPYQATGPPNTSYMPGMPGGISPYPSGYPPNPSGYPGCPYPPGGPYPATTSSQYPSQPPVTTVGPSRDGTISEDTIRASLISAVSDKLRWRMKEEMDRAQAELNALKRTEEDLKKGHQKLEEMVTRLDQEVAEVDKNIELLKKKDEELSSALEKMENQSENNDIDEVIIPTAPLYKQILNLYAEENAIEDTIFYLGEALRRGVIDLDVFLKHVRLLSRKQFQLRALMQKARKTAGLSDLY
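Steps: Tsg101 binding domain dispensed (10 uM final), compounds pinned in DMSO, FITC-labeled PTAP-motif peptide added (50 nM final); after 20 min binding at room temperature, polarization measured.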
KB-3-1 tox: kills parental KB-3-1 adenocarcinoma cells | AID 1347075 | 1.4% of 400,000 active | Potency, µM (series often up to 46.1 µM), most hits filed as cytotoxic | KB-3-1 viability, CellTiter-Glo ATP luminescence, 72 h; further: on the % scale 0 is the no-effect control and ±100 the full control effect; nearly all actives have a fitted effect of over 60% in size
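Parental KB-3-1 adenocarcinoma cells in phenol-red-free DMEM with 10% FBS were pin-treated with compounds at several concentrations, incubated 72 h at 37 °C, and viability read by CellTiter-Glo luminescence; concentration-effect curves were fitted after normalization.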
MCF10A rerep: DNA re-replication induction in MCF 10a cells. MCF 10A DNA re-replication, Hoechst nuclear intensity, 48 h. AID 624296. Potency, µM (top dose mostly 46.1 µM), for the others: top-dose activity, positive = re-replication, most hits filed as activators. 2.9% of 350,000 active; further: % of control where 0% means no effect; nearly all actives have a fitted effect of over 50% in size
PINK1 modulator: modulators of PINK1 expression; AID 624263; PINK1 immunofluorescence, high-content cytometry, 24 h; 0.2% of 410,000 active; Potency, µM (highest dose often 76.6 µM), inactives show top-dose activation (PINK1 increase), actives largely listed as activators; active means well fitted activation curve with a large enough effect; inconclusive means small, poorly fitted or top-dose-only effect; cell line not stated here; further: % of control where 0% means no effect; nearly all actives have a fitted effect of over 65% in size
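PINK1 protein level read as immunofluorescence by microplate cytometer in a fixed, stained stable cell line after 24 h exposure to five compound concentrations, with CCCP as control.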
* hit, by the source's call; i = inactive; ? = inconclusive; . = not tested or not shown; ! = a repeat was not active; [ ] = remark or other dose. Unless noted, the call rests on the fitted dose curve; in most records, active means well fitted curve in the direction sought with a large enough effect; inconclusive means small, poorly fitted or top-dose-only effect, or another doubt; inactive means no such curve, though single readings can be large; an effect the other way counts as inactive or inconclusive. Potency means the concentration at half of the fitted maximal effect.

SMILES | SW480 rerep | KB-V1 MDR tox | PTAP TSG101 blk | KB-3-1 tox | MCF10A rerep | PINK1 modulator
Cc1cc(N2C(=O)C(O)=C(C(=O)c3cc4ccccc4o3)C2c2ccc([N+](=O)[O-])cc2)no1 (stereo not drawn) | 2% | i | -15% | i | 1% | 2%
COc1cc(CNCc2c[nH]c3ccccc23)cc(OC)c1 | 6% | 7.3µM* | 0% | i | ? | 12%
Nc1nonc1-n1nnc(C(=O)N/N=C/c2ccc(Cl)cc2Cl)c1CN1CCCC1 | 3.7µM* | i | -2% | i | -3% | -1%
Cc1c(CN2CCOc3ccc(C(C)(O)COc4ccccc4)cc3C2)cnn1C (stereo not drawn) | . | . | . | . | . | 0%
Cc1oc(-c2ccccc2)nc1Cn1cccc1C1=NC(c2ccccc2)CO1 (stereo not drawn) | ? | 12µM* | 0% | 16µM* | ? | 5%
CC(NC(=O)c1sc2ncccc2c1-n1cccc1)c1ccccc1 (stereo not drawn) | . | i | . | i | . | 1%
CCCCCOc1ccc(NC(=O)C(=O)NCC2CCCN2CC)cc1 (stereo not drawn) | 6% | i | -2% | i | 15µM* | 4%
COc1ccc(-c2ccc3c(c2)S(=O)(=O)c2cccc(C(=O)NC4CCCC4)c2C3=O)cc1OC | -16% | i | 11% | i | ? | 10%
Cc1c(C(=O)Nc2ccc(F)c(F)c2)oc2ccc(S(=O)(=O)N3CCCCC3)cc12 | -7% | 7.3µM*! | -3% | i | ? | 0%
Cc1ccc(OCc2nc(-c3ccc(C(=O)N4CCN(c5cccc(C(F)(F)F)c5)CC4)cc3)oc2C)cc1 | . | i | . | i | . | 1%
CCN(CC)S(=O)(=O)c1cccc(C(=O)NC2CCCCC2)c1 | -2% | 18µM* | . | i | -3% | -2%[38.3 µM]
CSc1ccc(CN(C)C(=O)COc2ccc(C(=O)c3ccccc3)cc2)cc1 | ? | 9.2µM* | 0% | 21µM* | 13µM* | 1%
CC(C)c1ccc(N2C(=O)CSC23C(=O)N(C)c2ccccc23)cc1 (stereo not drawn) | . | ? | . | i | . | -1%
COc1cc(CC2C(=O)OCC2C(=O)c2ccc3c(c2)OCO3)cc(OC)c1OC (stereo not drawn) | 0% | ? | -4% | i | -1% | -2%
O=C(Nc1nc2ccccc2s1)c1ccccc1[N+](=O)[O-] | -24% | i | 1% | i | 0.73µM* | 6%
CCOC(=O)c1[nH]c(C)c(C(=O)OCC(=O)N2CCc3ccccc32)c1C | -1% | i | -14% | i | 23µM* | ?
CC(=O)Nc1cccc(-c2cnc(NC(C)=O)cn2)c1 | . | i | . | 18µM* | . | 1%
Cc1cc(C(=O)Nc2cccc(-c3nc(CNC(=O)c4ccc[n+]([O-])c4)c(C)o3)c2)c(C)o1 | . | . | . | . | . | 0%
O=C(CNC(=S)N(Cc1ccccc1)Cc1ccccc1F)NCc1ccc(Cl)cc1 | 17% | ? | 1% | i | 23µM* | 30%
COc1ccc(OC)c(C(=O)c2ccc(C(=O)c3cc(OC)ccc3OC)cc2)c1 | -1% | i | -5% | i | -14% | .
CC(C)(C)N=C1NN=C(c2cc3ccccc3o2)CS1 | 12µM* | ? | -2% | i | ? | ?
CCSC1=C(C#N)C(c2ccc(C)s2)CC(=O)N1 (stereo not drawn) | -5% | i | 0% | i | 10% | 5%[38.3 µM]
COc1ccc(NC(=O)C2CCCCN2S(=O)(=O)c2ccc(F)cc2)c(OC)c1 (stereo not drawn) | 0% | 5.8µM* | -7% | i | 7% | -2%
Cc1cc(C)nc(-n2ncc3c2CC(c2ccccc2)CC3=O)n1 (stereo not drawn) | -7% | i | -1% | i | 20% | 0%
Cn1cccc1C(=O)N1CCC2(CCCN(c3ccccn3)C2)CC1 | . | . | . | . | . | -1%
SMILES | SW480 rerep | KB-V1 MDR tox | PTAP TSG101 blk | KB-3-1 tox | MCF10A rerep | PINK1 modulator
CCOc1ccc(CCNC(=O)CCN2N=C(c3ccc(OC)cc3)CCC2=O)cc1OCC | . | . | . | . | . | 0%
CC(CS(=O)(=O)c1ccc2c(c1)NC(=O)CS2)C(=O)N1CCN(c2cccc(Cl)c2)CC1 (stereo not drawn) | 11% | i | -1% | 23µM* | 16% | 0%
COc1ccc(CN2COc3ccc4c(C)cc(=O)oc4c3C2)cc1 | . | ? | . | i | . | -1%
O=C(Nc1cccc(Cl)c1)c1cnc2sc(N3CCCC3)nn2c1=O | . | . | . | . | . | 4%
CC(C)Cn1c(=O)c(C(=O)Nc2ccccc2S(N)(=O)=O)c(O)c2ccccc21 | 15% | i | -11% | i | ? | -1%[38.3 µM]
Clc1ccccc1-c1nc(Nc2ccncc2)c2ccccc2n1 | . | . | . | . | . | 6%
CCC(=O)O[C@@]1(C(=O)SCF)[C@@H](C)C[C@H]2[C@@H]3C[C@@H](F)C4=CC(=O)C=C[C@@]4(C)[C@]3(F)[C@@H](O)C[C@]21C | -2%[20.6 µM] | . | . | . | 2%[20.6 µM] | .
COCCn1c(=O)[nH]c(=O)c2c1nc(-c1ccc(-c3ccc(Cl)cc3[N+](=O)[O-])o1)n2Cc1ccccc1 | ? | 23µM* | -2% | ? | 5.2µM* | 5%
O=C1CC(N2CCN(C/C=C/c3ccccc3)CC2)C(=O)N1CCc1ccccc1 (stereo not drawn) | 1% | 12µM* | -14% | i | ? | 0%[38.3 µM]
CCc1ccc(OCC(=O)NCc2nc(-c3cccc(C)c3)no2)c(Br)c1 | . | ? | . | i | . | 3%
CN1CCN(c2ccc(NC(=O)c3ccc(-c4ccc(Cl)cc4)o3)cc2)CC1 | ? | ? | -1% | ? | 23µM* | 3%
O=C1NC(Cc2ccc(O)cc2)c2nc3ccc(F)cc3c(=O)n2-c2cc3ccccc3cc21 (stereo not drawn) | . | ? | . | 13µM* | . | 3%
COc1ccccc1NC(=O)CN(C)S(=O)(=O)c1cc(C)ccc1OC | -2% | 21µM* | -3% | i | 3% | -3%[38.3 µM]
Cc1c([N+](=O)[O-])cc(N2C(=O)C=CC2=O)cc1[N+](=O)[O-] | 0% | i | 3% | i | 0% | 4%
NC(=O)c1ccccc1NC(=O)/C=C/c1ccccc1 | 1% | ? | -1% | i | 12% | 5%
N/C(=N\OC(=O)c1cc([N+](=O)[O-])ccc1Cl)c1cccnc1 | ? | ? | 2% | ? | 18µM* | -3%
Cc1cc(NS(=O)(=O)c2ccc(NC(=O)c3c(F)c(F)c(F)c(F)c3F)cc2)nc(C)n1 | 0% | i | -1% | i | ? | -1%
O=C(Cn1ccn(-c2cccc(Cl)c2)c(=O)c1=O)NCCc1ccccc1 | . | . | . | . | . | -1%
C[N+](C)(C)CC[N+]1(C)Cc2c(Cl)c(Cl)c(Cl)c(Cl)c2C1 | 3% | . | . | . | 8% | .
CCn1nc(NC(=O)COC)c2cc3cccc(C)c3nc21 | ? | i | -2% | i | 0% | -2%
CCCCc1nn2c(=O)cc(COC(=O)CNC(=O)c3ccccc3C)nc2s1 | . | i | . | i | . | 2%

Screening data deposited in PubChem by National Center for Advancing Translational Sciences (NCATS).
